# AMA1-RON2 inh: disrupts binding of P. falciparum AMA1 to RON2; AlphaScreen AMA1-biotinylated RON2 peptide binding; Potency, µM (doses to about 58.2 µM), for the others: at the top dose activity change, negative = inhibition, most hits filed as inhibitors; hit rate 0.2% among 360,000;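 note: potency is the fitted concentration of half-maximal effect; 0% = vehicle wells and -100% = peptide control; nearly all actives have a fitted effect of over 45% in size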
#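 AMA1 (3D7) with his tag at 25 nM final met compounds first, then biotinylated RON2 peptide at 25 nM; detection used donor plus acceptor beads, 10 µg/mL apiece, read by AlphaScreen after 30 min at room temperature.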
# CHX counter: counter-screen for Shiga toxin inhibitors: cycloheximide protein synthesis inhibition; cell reporter, cycloheximide protein synthesis inhibition counterscreen; hit rate 12% among 300,000; max response, %; in the data active = max response mostly above about 13%, no sharp cut-off; inactive = mostly below about 14%; note: read at 38.3 µM for the half of the compounds with a filed dose; 0% is about no effect
# Shiga inhibitor: inhibitors of Shiga toxin in Vero cells; Vero cells, Shiga toxin protein synthesis inhibition reporter; inhibition, % at 38.7 µM; hit rate 9.2% among 290,000; AID 2315; in the data active = inhibition mostly above about 28%, no sharp cut-off; inactive = mostly below about 43%; note: 0% is about no effect
# Pf growth 48h: inhibits P. falciparum growth in the first generation, 48 h | P. falciparum luciferase growth in erythrocytes, 48 h | hit rate 5.9% among 310,000 | Potency, µM (top dose mostly 28.7 µM), for inactives: top-dose activity change, negative = inhibition, hits mostly inhibitors; note: potency is the fitted concentration of half-maximal effect; % is set by controls: 0 for no effect and ±100 for the full control effect
#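 Luciferase-expressing parasites in RBCs, 2% Hct / 0.1% parasitemia final; RPMI 1640 + 0.5% Albumax; 37 C, 5% CO2, one generation; luminescence read-out, lower signal = inhibition.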
# HCV inh: HCV inhibition; Huh7.5.1 HCVcc-Cre infection, luciferase reporter, 44 h; Potency, µM (doses to about 41.8 µM), for the others: top-dose activity change, negative = inhibition, hits mostly inhibitors; hit rate 3.4% among 340,000; note: potency is the fitted concentration of half-maximal effect; % is set by controls: 0 for no effect and ±100 for the full control effect
#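 Reporter virus HCVcc-Cre (~0.5 moi) infects cells exposed to compound; seeding density 1,000 cells/well with 4 h settling beforehand. Luminescence, 15 sec read, taken 44 h post-infection following a 15 min RT substrate incubation.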
# Pf growth 96h: inhibits malaria parasite growth, 96 h. P. falciparum luciferase reporter growth, 96 h. Potency, µM (titrated, usually from 28.7 µM), for inactives: at the highest dose activity change, negative = inhibition, usual class: inhibitors. hit rate 6.9% among 320,000. AID 504834; note: potency is the fitted concentration of half-maximal effect; % is set by controls: 0 for no effect and ±100 for the full control effect
#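 Two-generation exposure (96 h) targets delayed-death phenotype. Reporter parasites carrying integrated firefly luciferase, in red cells at 2% hematocrit and 0.05% parasitemia final, kept at 37 C, 5% CO2; luminescence loss indicates inhibition.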
# An asterisk follows results filed as active; i = inactive; u = inconclusive; x = no result given; + = active, no number; [ ] = dose if it differs, or a comment. Rows were chosen to be rich in hits. Some 21% of all compounds tested hit in one or more screens of this group. Unless noted, calls come from the whole dose curve; as a rule, active = well fitted curve in the direction sought with a large enough effect; inconclusive = small, poorly fitted or top-dose-only effect, or another doubt; inactive = no such curve, though single readings can be large; an effect the other way counts as inactive or inconclusive.
SMILES,AMA1-RON2 inh,CHX counter,Shiga inhibitor,Pf growth 48h,HCV inh,Pf growth 96h
COc1ccc(S(=O)(=O)N2CCCCC2)cc1NC(=O)c1ccc(Cl)nc1,19%,x,x,15µM*,0%,u
CCC1(c2ccc(F)cc2)NC(=O)N(CC(=O)Nc2cc(C)on2)C1=O (configuration not stated),-2%,x,x,-5%,12%,u
COc1ccc(OCc2csc(N)n2)cc1,-5%,36*,86*,403%,-16%,188%
O=C(CSc1nnnn1-c1ccc(Cl)cc1)NC(=O)Nc1ccc2c(c1)OCCO2,11%,29*,72*,173%,u,116%
C/C(=N/NC(=O)c1cccc(Br)c1)C1CC2CCC1C2 (configuration not stated),0%,47*,38,13%,19%,-9%
CN(CC(=O)Nc1cccc(F)c1)C(=O)c1cn(-c2ccccc2)nc1-c1ccccc1,-1%,-3,18,-26%,-3%,u
CCCCCn1c(N2CCN(Cc3ccccc3)CC2)nc2c1c(=O)[nH]c(=O)n2C,23%,-3,-7,12µM*,10µM*,u
O=C(CN1C(=O)c2ccccc2C1=O)C(O)CN1C(=O)c2ccccc2C1=O (configuration not stated),-2%,x,x,x,x,x
O=C(Oc1ccc2ccccc2c1Cl)N1CCCC1,-17%,38*,59*,239%,-18%,u
O=C(O)c1ccc2c(c1)C(=O)N(c1cccc3ccccc13)C2=O,0%,4,-3,38%,12%,86%
COc1cc(C(=O)NC2CCN(CC(=O)Nc3cccc(C)c3C)CC2)cc(OC)c1OC,19%,-1,2,5%,1%,u
Brc1ccc(N=Nc2ccc3ccccc3n2)cc1,u,36*,54*,0.33µM*,-25%,u
CCOc1ccc(-c2cc(CCCC(=O)NCCC(C)C)no2)cc1,-5%,25*,134*,11%,-17%,u
COc1ccccc1NC1=C(N2CCCCC2)C(=O)c2ccccc2C1=O,u,23*,38,0.046µM*,u,0.093µM*
COc1ccc(-c2csc(-n3ncc(-c4ccccn4)c3N)n2)cc1,6%,12,14,u,14%,u
COc1ccccc1-c1noc(-c2ccncc2)n1,-4%,27*,64*,125%,-26%,x
O=C(Nc1cccc(-c2cn3ccccc3n2)c1)c1cnccn1,-5%,-1,15,94%,7%,14%
CC(C)(C)c1ccc(C2(C)NC(=O)NC2=O)cc1 (configuration not stated),1%,-3,21,3%,-1%,23%
O=C(COc1ccc(Cl)cc1Cl)OCC(=O)c1ccc[nH]1,4%,x,x,-6%,-2%,16%
CN(C)C(=S)N=c1ssc(=S)n1Cc1cccnc1,2%,x,x,x,u,x
COc1ccc(NC(=O)CCCSc2nc(-c3ccco3)cc(C(F)(F)F)n2)cc1OC,-10%,-3,8,-28%,16µM*,5%
Cc1cccc2cc(CN(Cc3nnnn3C3CCCC3)C3CCCCC3)c(=O)[nH]c12,0%,x,x,x,-2%,x
O=c1c(Cc2ccc(Cl)cc2Cl)c(O)ccn1CC(F)(F)F,6%,4,6,20%,-1%,u
O=C(N/N=C/c1ccccc1)c1ccc2c(c1)OCO2,7%,25,24,254%,-7%,u
COc1ccc(OC)c(S(=O)(=O)N2CCC(C(=O)NCc3ccccn3)CC2)c1,3%,-7,7,-4%,16%,4%
SMILES,AMA1-RON2 inh,CHX counter,Shiga inhibitor,Pf growth 48h,HCV inh,Pf growth 96h
CC(C)(c1ccccc1)c1ccc(OCCCN2CCNCC2)cc1,-14%,-3,15,u,8.9µM*,u
CC(C)/C=C1\CCc2c([nH]c3ccccc23)C1=O,-1%,32*,45*,u,3%,u
CCC(=O)N(C1=C(NC)C(=O)c2ccccc2C1=O)C(C)C,-7%,9,1,u,u,u
Cc1nnc(-c2cccc(Br)c2)c2cn(-c3ccc(Br)cc3)nc12,-14%,-6,-20,u,11µM*,2.6µM*
Cn1c(=O)c2ncn(CC(=O)N/N=C/C=C/c3ccccc3)c2n(C)c1=O,14%,-3,21,49%,1%,428%
N#CCNC1CC(=O)N(c2ccccc2)C1=O (configuration not stated),-1%,-2,-3,8%,12%,13%
CN(CC(=O)NCCc1ccccc1)S(=O)(=O)c1ccc(Br)s1,-11%,28*,46*,-8%,-26%,1%
Cc1ccc(OCC(=O)Nc2ccc(C)c(S(=O)(=O)N3CCCCCC3)c2)c([N+](=O)[O-])n1,-25%,13,-15,u,u,u
Cc1cccc(N(C(=O)Nc2ccccc2)C2=NCC(C)S2)c1 (configuration not stated),11%,30*,66*,x,9%,u
CN1C[C@H](CO)C[C@@H]2c3cccc4[nH]cc(c34)C[C@H]21,2%,-1,-6,-2%,14%,6%
Cn1cc(Cl)c(C(=O)N/N=C/c2ccc3c4c(cccc24)CC3)n1,39%,29*,61*,107%,u,80%
CCOC(=O)c1cnc2ccccc2c1NCCO,-3%,9,41,-7%,-1%,u
CC1=C(C#N)C(C(F)(F)F)(C(F)(F)F)N=C(c2ccco2)N1,3%,-4,-11,-6%,-14%,8.3µM*
COc1ccc(CNCC2COc3ccccc3O2)cc1 (configuration not stated),-12%,22*,28,11%,-7%,30%
COc1cccc2sc3cc(C#Cc4ccccn4)ccc3c(=O)c12,u,x,x,x,-21%,x
CCOCc1nnc(NC(=O)C2CC(=O)N(CCc3ccc(F)cc3)C2)s1 (configuration not stated),4%,-3,-7,12%,19%,-7%
